# NS1 inh – qHTS Assay for Inhibitors of Influenza NS1 Protein Function; 270,000 compounds, 0.4% hits; Potency, µM (top dose mostly 46.1 µM), without a hit: top-dose activity, positive = more growth; calls by dose curve; also: potency is read from the fitted curve at half-maximal effect; actives are rising curves; nearly all actives have a fitted effect of over 50% in size
#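 Recovery from NS1-induced slow growth read by OD600 in budding yeast switched to galactose assay medium (pH 6.0, -URA) at 1:100 dilution. Compound 23 nl per well; the matching strain lacking NS1 serves as control.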
# SARS PLpro yeast – qHTS of Yeast-based Assay for SARS-CoV PLP. Potency, µM (series often up to 32.9 µM), inactives show top-dose activity, positive = growth rescue, usual class: activators. 330,000 compounds, 0.19% hits. S. cerevisiae expressing SARS-CoV PLpro, growth rescue; calls by dose curve; also: potency is read from the fitted curve at half-maximal effect; 0% is about no effect; nearly all actives have a fitted effect of over 55% in size
# Pf growth 96h – Primary qHTS for delayed death inhibitors of the malarial parasite plastid, 96 hour incubation; P. falciparum luciferase reporter growth, 96 h; Potency, µM (highest dose often 28.7 µM), without a hit: at the top dose activity change, negative = inhibition, hits mostly inhibitors; 320,000 compounds, 6.9% hits; also: potency is read from the fitted curve at half-maximal effect; % is scaled to controls: 0 for no effect and ±100 for the full control effect
#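 Parasite growth measured via integrated firefly luciferase reporter in P. falciparum. Infected erythrocytes at 2% hematocrit, 0.05% parasitemia final were treated 96 hours at 37 C under 5% CO2, and luminescence was read.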
# Shiga inhibitor – A qHTS for Small Molecule Inhibitors of Shiga Toxin; Vero cells, Shiga toxin protein synthesis inhibition reporter; inhibition, % at 38.7 µM; 290,000 compounds, 9.2% hits; AID 2315, 2010; in the data active = inhibition mostly above about 28%, no sharp cut-off; inactive = mostly below about 43%; also: 0% is about no effect
# Pf growth 48h – Primary qHTS for delayed death inhibitors of the malarial parasite plastid, 48 hour incubation; 310,000 compounds, 5.9% hits; P. falciparum luciferase growth in erythrocytes, 48 h; AID 504832, 2011; Potency, µM (series often up to 28.7 µM), inactives show at the top dose activity change, negative = inhibition, most hits filed as inhibitors; also: potency is read from the fitted curve at half-maximal effect; % is scaled to controls: 0 for no effect and ±100 for the full control effect
#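 Erythrocytes infected with P. falciparum carrying an integrated firefly luciferase reporter (2% hematocrit, 0.1% parasitemia final) were exposed to compounds in RPMI 1640 with 0.5% Albumax at 37 C, 5% CO2. Growth inhibition was scored as reduced luminescence.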
# Cycloheximide cs – Cycloheximide Counterscreen for Small Molecule Inhibitors of Shiga Toxin; cell reporter, cycloheximide protein synthesis inhibition counterscreen; max response, %; 300,000 compounds, 12% hits; AID 2314, 2010; in the data active = max response mostly above about 13%, no sharp cut-off; inactive = mostly below about 14%; also: read at 38.3 µM for the half of the compounds with a filed dose; 0% is about no effect
# The depositor's hits bear a star; i = inactive; u = inconclusive; x = no result given; + = active, no number. In the library only some 21% were active in any assay of this set; here they are far more common. Unless noted, calls follow the shape of the dose curve; as a rule, active = well fitted inhibition curve with a large enough effect; inconclusive = small, poorly fitted or top-dose-only effect, or another doubt; inactive = no such curve, though single readings can be large or run the other way.
SMILES,NS1 inh,SARS PLpro yeast,Pf growth 96h,Shiga inhibitor,Pf growth 48h,Cycloheximide cs
COc1cccc(NC(=O)CN(C)C(=O)COc2ccccc2Cc2ccccc2)c1,x,-8%,5.2µM*,x,u,x
CC(C)(C)c1ccc(NC(=O)c2ccsc2)cc1,-54%,-5%,-22%,45*,u,28*
Clc1ccc2c(c1)C(c1ccccc1Cl)=NCc1nnc(N3CCN(CCOc4ccccc4)CC3)n1-2,-56%,-4%,9.3µM*,-12,u,-6
CC(=O)Nc1ccc2ccccc2c1,-11%,6%,75%,43,x,29*
Cc1nc(C)n(C(C)CNC(=O)c2cccc(Br)c2)n1 (configuration not stated),1%,-8%,-18%,-4,8%,-1
CCOc1ccccc1CNC(=O)c1c([N+](=O)[O-])c(C)nn1C,-11%,15%,3%,-2,10%,1
O=C(COc1ncnc2scc(-c3ccc(Cl)cc3)c12)NCc1ccco1,11%,4%,u,53*,-7%,27
CCCOc1ncnc2c1[nH]c1ccc(C)cc12,2%,-2%,349%,108*,16%,45*
Cc1nnc(SCC(=O)N(C)c2ccccc2)n1Cc1ccccc1,-5%,-1%,u,3,7%,0
COc1cc(C(=O)NC(=S)Nc2ccc3c(c2)OCO3)cc(OC)c1OC,3%,0%,5%,16,-8%,9
Cc1cc(C)c([C@@H]2C[C@H]3CN(C4CCCC4)C(=O)[C@]34CCCN24)c(-n2cccn2)c1,-1%,-1%,u,23,u,7
COc1cc(C(=O)OC2CSCC2NC(=O)c2ccccc2)cc(OC)c1OC (configuration not stated),-4%,1%,-13%,-8,u,-2
COc1ccccc1NC(=S)N1CCN(c2ccccc2F)CC1,19%,5%,-15%,-1,15%,-2
COC(=O)c1ccc2[nH]c(C(C)(C)O)c(C)c2c1,0%,-18%,74%,40*,93%,23*
Cc1ccc(NC(=S)N(Cc2ccc(Br)cc2)Cc2ccc(C(=O)O)cc2)cc1C,x,-6%,u,27,8%,4
O=C(N/N=C/c1coc2ccccc2c1=O)c1cccc([N+](=O)[O-])c1,-3%,1%,5.9µM*,-3,-3%,-2
CN(C)C(CNC(=O)C1CCN(S(=O)(=O)c2cccc(Cl)c2Cl)CC1)c1ccccc1 (configuration not stated),3%,4%,u,-3,u,1
CC1=Nc2ccccc2N=C(NC(=O)c2ccccc2)C1c1ccccc1 (configuration not stated),-1%,-2%,u,35,4.1µM*,18
COc1ccc(C2c3[nH]c4ccccc4c3C[C@H]3C(=O)N(c4ccccc4C(=O)N4CCC[C@@H]4C(=O)O)C(=O)N23)cc1 (some centres not stated),x,1%,u,x,12µM*,x
CCCN(C(=O)CSc1nc2c(cnn2-c2ccccc2)c(=O)[nH]1)C1CCS(=O)(=O)C1 (configuration not stated),11%,14%,u,2,9.3µM*,-6
Cc1cc(=O)oc2cc(NC(=O)CN3C(=O)NC(C)(c4ccccc4)C3=O)ccc12 (configuration not stated),x,x,-22%,x,-14%,x
CCCOC(=O)c1ccc(NC(=O)C2C3CCC(C3)C2C(=O)O)cc1 (configuration not stated),-31%,0%,59%,20*,78%,47*
COc1ccc(CN([C@H](CO)CC(C)C)S(=O)(=O)N(Cc2ccccc2)[C@H](CO)CC(C)C)cc1,x,-2%,x,x,x,x
CC(C)(C)OC(=O)NCCCCCNC(=O)c1[nH]cnc1C(=O)Nc1ccon1,x,0%,5.2µM*,x,u,x
CCOCCCN1C(=O)C(=O)N(CC(=O)N2c3ccccc3NC(=O)CC2C)C1=O (configuration not stated),x,-11%,-6%,x,-21%,x
SMILES,NS1 inh,SARS PLpro yeast,Pf growth 96h,Shiga inhibitor,Pf growth 48h,Cycloheximide cs
CCc1ccc(C2C(C#N)=C(N)N(N(C)C)C3=C2C(=O)CCC3)cc1 (configuration not stated),-1%,0%,60%,5,-23%,-1
O=S(=O)(Nc1cccc(S(=O)(=O)N2CCCC2)c1)c1ccccc1F,x,-4%,x,x,x,x
CC(C)(C)C1CCc2c(sc3nc(SCC(=O)O)nc(N)c23)C1 (configuration not stated),5%,1%,14%,34,31%,16*
CC(CCc1ccccc1)NS(=O)(=O)c1ccccc1Cl (configuration not stated),-36%,-21%,2%,-15,u,-3
COCCCNC(=O)c1ccc(N2CCOCC2)c(NS(=O)(=O)c2ccc(OC)cc2)c1,-1%,u,x,-7,-14%,-8
Cc1ccc(S(=O)(=O)c2cc3c(=O)n4ccccc4nc3n(Cc3ccco3)c2=N)cc1C,-8%,-6%,12µM*,-9,u,-1
COc1ccc(CNC(=O)C2CCC(CNC(=O)[C@@H]3Cc4ccccc4CN3)CC2)cc1 (some centres not stated),-11%,10%,u,-2,4%,0
CC(=O)CC(=O)Nc1ccc2ccccc2c1,0%,1%,111%,33,64%,24
Cc1ccc2nc(C)c3c(c2c1)OC(C(C)(Cl)Br)C3 (configuration not stated),-44%,-2%,u,-4,13µM*,-4
Cc1cccc(OCC(=O)O/N=C(\N)c2ccncc2)c1,-6%,-4%,u,59*,38%,20*
CCCCNC(=O)C1CCCN1C(=O)Nc1ccccc1 (configuration not stated),17%,-11%,-25%,-9,11%,-2
S=C(NCc1ccc(Cl)cc1)NCc1ccco1,-4%,-1%,u,27,-31%,11
CCOC(=O)C1CCN(C(=O)C2CCCN2S(=O)(=O)c2ccc(Cl)cc2)CC1 (configuration not stated),3%,-3%,10µM*,-13,0%,-2
CCOc1ccccc1N1CCN(C(=O)NC(C)c2ccc(F)c(F)c2)CC1 (configuration not stated),-4%,-2%,-25%,-8,u,5
COCCNC(=O)c1ccccc1NC(=O)CCSc1ccccc1,4%,-1%,u,17,2%,2
O=[N+]([O-])c1ccc(/C=N/n2cnc3ccccc32)s1,-48%,-64%,u,59,5.9µM*,21
CCOC(=O)C1(CC2CC2)CCN(C(=O)c2cccnc2C)CC1,2%,1%,-26%,24,-19%,17*
COc1ccc(Br)cc1C(=O)NC(=S)Nc1c(C)n(C)n(-c2ccccc2)c1=O,-33%,-9%,89%,-1,10%,1
COc1ccc(-c2csc(=Nc3ccccc3)n2CCO)cc1,-16%,-22%,-1%,41*,8%,16*
CN(C)CCSc1nc2cc(S(=O)(=O)N3CCCCC3)ccc2o1,x,3%,x,x,x,x
CN(Cc1ccc(OCC(O)CN2CCCCC2)cc1)Cc1ccnc2ccccc12 (configuration not stated),3%,0%,3%,-13,12µM*,-2

# Screens (PubChem)
